# What was measured:
# [1] = molecular target: Protein kinase C gamma type (Homo sapiens) (UniProt P05129); details: at 1 µM;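 note: each value is an averaged percent inhibition of the enzyme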
# [2] = molecular target: T1, Protein kinase C iota type (Homo sapiens) (UniProt P41743); details: at 0.1 µM
# T1 sequence (whole entry): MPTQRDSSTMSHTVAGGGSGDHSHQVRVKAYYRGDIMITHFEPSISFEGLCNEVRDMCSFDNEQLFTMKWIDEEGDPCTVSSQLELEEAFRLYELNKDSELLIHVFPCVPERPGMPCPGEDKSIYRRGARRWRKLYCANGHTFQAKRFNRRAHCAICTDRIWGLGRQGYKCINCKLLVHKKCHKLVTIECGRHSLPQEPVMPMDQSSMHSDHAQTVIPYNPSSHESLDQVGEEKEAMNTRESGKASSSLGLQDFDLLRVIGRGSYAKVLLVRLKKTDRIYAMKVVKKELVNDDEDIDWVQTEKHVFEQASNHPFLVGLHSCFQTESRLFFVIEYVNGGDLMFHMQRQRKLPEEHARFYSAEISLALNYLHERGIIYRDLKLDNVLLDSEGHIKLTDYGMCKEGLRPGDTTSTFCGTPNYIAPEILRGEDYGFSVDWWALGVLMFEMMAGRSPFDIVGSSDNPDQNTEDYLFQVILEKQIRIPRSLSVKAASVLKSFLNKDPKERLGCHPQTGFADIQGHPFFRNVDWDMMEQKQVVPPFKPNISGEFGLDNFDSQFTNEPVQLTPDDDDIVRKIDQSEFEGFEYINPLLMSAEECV
# [3] = molecular target: T1, Protein kinase C iota type (Homo sapiens); details: at 1 µM
# [4] = molecular target: Protein kinase C theta type (Homo sapiens) (UniProt Q04759); details: at 0.1 µM
# Chain of Protein kinase C theta type (Homo sapiens) (Q04759 whole entry, looked up): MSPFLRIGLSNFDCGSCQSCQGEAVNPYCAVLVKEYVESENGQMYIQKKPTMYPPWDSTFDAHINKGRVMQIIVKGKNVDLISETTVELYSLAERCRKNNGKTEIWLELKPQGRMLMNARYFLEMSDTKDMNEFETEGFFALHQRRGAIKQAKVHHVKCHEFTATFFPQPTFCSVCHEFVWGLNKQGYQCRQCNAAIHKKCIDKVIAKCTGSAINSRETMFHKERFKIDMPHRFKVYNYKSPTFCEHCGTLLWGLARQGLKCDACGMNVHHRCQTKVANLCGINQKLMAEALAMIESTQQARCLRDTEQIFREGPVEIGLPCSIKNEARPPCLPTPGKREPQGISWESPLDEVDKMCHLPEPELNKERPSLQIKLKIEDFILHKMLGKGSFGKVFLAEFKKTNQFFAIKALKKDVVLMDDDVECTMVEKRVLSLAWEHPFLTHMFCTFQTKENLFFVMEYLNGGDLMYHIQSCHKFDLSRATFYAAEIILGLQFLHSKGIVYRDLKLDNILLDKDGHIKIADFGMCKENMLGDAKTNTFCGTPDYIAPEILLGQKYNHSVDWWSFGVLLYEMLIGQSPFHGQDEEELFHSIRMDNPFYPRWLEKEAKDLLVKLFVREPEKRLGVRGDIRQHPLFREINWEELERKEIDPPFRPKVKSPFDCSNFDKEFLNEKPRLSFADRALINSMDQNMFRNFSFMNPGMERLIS
# [5] = molecular target: Protein kinase C theta type (Homo sapiens) (UniProt Q04759); details: at 1 µM
# [6] = molecular target: Protein kinase C beta type (Homo sapiens) (UniProt P05771); details: at 0.1 µM
# Chain of Protein kinase C beta type (Homo sapiens) (P05771 2-671 limits assumed): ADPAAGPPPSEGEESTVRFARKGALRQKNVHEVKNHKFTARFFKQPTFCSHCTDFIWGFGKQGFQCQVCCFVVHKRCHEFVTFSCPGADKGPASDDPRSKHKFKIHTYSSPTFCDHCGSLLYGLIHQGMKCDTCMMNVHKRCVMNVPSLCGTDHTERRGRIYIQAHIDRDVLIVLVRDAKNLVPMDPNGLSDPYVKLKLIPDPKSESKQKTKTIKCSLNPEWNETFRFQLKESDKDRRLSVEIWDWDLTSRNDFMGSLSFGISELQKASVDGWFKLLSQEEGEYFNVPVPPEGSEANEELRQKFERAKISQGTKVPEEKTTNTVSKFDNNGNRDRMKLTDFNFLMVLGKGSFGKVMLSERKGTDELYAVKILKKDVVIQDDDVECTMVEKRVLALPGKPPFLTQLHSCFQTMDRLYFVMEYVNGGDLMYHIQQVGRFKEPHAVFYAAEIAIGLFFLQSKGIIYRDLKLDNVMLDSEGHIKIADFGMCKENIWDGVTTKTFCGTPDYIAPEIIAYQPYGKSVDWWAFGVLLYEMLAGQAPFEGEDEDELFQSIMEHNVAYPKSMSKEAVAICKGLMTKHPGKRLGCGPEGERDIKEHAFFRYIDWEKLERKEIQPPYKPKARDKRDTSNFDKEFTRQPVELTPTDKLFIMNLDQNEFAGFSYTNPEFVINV
# [7] = molecular target: Protein kinase C beta type (Homo sapiens) (UniProt P05771); details: at 1 µM
# [8] = molecular target: T2, Serine/threonine-protein kinase D1 (Homo sapiens) (UniProt Q15139); details: at 0.1 µM
# T2 sequence (whole entry): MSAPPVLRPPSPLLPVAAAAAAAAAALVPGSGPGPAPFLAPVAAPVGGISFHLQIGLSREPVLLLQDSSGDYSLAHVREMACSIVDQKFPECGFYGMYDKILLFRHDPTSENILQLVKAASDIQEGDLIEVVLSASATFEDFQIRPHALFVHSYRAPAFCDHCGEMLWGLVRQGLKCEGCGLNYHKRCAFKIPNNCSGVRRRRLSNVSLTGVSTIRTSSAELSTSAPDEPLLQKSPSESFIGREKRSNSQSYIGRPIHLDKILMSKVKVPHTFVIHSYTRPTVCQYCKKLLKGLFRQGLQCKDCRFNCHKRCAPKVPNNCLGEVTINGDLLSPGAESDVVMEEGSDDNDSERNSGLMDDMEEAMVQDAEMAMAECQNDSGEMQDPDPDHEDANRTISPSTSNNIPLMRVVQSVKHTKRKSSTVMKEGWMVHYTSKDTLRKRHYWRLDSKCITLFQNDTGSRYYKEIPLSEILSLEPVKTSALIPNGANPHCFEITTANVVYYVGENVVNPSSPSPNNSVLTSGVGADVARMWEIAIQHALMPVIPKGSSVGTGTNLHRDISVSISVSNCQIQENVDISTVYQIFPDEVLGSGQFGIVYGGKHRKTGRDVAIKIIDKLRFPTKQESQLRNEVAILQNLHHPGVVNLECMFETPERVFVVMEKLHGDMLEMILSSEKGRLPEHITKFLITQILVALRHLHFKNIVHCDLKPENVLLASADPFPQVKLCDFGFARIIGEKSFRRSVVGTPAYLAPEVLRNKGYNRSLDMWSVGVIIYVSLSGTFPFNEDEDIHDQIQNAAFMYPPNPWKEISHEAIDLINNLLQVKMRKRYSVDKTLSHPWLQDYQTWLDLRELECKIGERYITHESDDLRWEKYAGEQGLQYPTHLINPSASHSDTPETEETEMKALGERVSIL
# [9] = molecular target: T2, Serine/threonine-protein kinase D1 (Homo sapiens); details: at 1 µM
# [10] = molecular target: T3, Serine/threonine-protein kinase D2 (Homo sapiens) (UniProt Q9BZL6); details: at 0.1 µM
# T3 sequence (whole entry): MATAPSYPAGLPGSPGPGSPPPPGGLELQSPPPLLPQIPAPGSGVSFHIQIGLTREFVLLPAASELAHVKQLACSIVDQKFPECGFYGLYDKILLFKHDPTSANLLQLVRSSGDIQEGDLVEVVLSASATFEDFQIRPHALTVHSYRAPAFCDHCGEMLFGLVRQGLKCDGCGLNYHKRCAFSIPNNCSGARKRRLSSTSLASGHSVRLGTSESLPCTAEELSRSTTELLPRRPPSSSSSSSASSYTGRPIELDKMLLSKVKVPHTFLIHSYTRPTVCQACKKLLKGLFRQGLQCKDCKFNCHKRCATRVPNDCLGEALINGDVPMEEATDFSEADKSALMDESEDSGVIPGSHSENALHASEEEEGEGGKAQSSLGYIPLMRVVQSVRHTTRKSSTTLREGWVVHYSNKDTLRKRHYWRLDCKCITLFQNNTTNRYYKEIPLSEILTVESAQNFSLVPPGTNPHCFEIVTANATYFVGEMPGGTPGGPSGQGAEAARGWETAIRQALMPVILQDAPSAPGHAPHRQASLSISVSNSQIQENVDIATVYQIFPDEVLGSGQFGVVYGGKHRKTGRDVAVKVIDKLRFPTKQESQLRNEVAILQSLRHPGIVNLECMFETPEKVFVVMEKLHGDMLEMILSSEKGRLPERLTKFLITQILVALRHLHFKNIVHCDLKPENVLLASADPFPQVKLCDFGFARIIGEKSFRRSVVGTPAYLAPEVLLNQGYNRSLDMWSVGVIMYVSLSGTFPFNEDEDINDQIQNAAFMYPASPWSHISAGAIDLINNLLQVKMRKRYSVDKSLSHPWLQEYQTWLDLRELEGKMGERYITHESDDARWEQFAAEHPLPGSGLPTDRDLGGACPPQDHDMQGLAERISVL
# [11] = molecular target: T3, Serine/threonine-protein kinase D2 (Homo sapiens); details: at 1 µM
# [12] = molecular target: T4, Serine/threonine-protein kinase D3 (Homo sapiens) (UniProt O94806); details: at 0.1 µM
# T4 sequence (whole entry): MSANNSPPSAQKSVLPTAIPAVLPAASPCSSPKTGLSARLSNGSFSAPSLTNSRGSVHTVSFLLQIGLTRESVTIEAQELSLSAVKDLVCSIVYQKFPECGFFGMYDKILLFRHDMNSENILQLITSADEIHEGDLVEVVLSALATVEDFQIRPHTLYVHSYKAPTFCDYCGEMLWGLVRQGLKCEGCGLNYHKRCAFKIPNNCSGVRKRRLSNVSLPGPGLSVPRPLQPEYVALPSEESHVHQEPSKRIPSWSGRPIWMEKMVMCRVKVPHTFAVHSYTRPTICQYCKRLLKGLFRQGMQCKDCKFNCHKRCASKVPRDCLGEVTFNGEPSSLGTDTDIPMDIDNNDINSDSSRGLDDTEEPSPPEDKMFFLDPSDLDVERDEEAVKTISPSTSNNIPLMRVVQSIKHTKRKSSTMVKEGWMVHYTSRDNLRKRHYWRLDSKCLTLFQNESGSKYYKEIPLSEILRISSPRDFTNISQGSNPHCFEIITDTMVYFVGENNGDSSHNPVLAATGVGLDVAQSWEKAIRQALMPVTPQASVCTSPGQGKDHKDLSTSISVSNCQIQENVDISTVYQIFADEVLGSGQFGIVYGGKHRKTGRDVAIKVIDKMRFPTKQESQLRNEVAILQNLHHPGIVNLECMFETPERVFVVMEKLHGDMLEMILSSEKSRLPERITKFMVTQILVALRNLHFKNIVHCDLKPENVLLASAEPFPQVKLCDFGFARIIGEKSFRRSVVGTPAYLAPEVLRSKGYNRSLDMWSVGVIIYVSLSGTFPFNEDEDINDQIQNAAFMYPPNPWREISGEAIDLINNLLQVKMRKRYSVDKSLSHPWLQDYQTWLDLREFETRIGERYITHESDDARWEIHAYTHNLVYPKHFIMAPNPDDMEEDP
# [13] = molecular target: T4, Serine/threonine-protein kinase D3 (Homo sapiens); details: at 1 µM
# [14] = molecular target: T5, cGMP-dependent protein kinase 1 (Homo sapiens) (UniProt Q13976); details: at 0.1 µM
# T5 sequence (whole entry): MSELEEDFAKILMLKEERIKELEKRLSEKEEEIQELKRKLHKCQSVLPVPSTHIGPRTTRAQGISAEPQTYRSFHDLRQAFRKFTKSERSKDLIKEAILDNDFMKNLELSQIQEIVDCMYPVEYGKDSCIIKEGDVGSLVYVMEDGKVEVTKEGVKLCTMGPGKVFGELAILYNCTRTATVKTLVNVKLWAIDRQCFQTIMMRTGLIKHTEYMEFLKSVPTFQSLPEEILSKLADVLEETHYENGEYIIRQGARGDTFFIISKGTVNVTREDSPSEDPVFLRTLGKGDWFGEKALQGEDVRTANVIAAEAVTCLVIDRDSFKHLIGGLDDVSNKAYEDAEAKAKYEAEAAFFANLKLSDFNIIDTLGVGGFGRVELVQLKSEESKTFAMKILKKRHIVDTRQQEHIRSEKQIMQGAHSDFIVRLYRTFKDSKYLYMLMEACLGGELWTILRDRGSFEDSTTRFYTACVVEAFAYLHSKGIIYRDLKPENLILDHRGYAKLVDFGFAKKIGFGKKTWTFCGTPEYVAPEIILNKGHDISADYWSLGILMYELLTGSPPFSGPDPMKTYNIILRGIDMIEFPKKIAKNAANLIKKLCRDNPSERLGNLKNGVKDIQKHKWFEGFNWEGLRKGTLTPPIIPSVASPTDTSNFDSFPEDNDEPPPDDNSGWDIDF
# [15] = molecular target: T5, cGMP-dependent protein kinase 1 (Homo sapiens); details: at 1 µM
# [16] = molecular target: T6, cGMP-dependent protein kinase 2 (Homo sapiens) (UniProt Q13237); details: at 0.1 µM
# T6 sequence (whole entry): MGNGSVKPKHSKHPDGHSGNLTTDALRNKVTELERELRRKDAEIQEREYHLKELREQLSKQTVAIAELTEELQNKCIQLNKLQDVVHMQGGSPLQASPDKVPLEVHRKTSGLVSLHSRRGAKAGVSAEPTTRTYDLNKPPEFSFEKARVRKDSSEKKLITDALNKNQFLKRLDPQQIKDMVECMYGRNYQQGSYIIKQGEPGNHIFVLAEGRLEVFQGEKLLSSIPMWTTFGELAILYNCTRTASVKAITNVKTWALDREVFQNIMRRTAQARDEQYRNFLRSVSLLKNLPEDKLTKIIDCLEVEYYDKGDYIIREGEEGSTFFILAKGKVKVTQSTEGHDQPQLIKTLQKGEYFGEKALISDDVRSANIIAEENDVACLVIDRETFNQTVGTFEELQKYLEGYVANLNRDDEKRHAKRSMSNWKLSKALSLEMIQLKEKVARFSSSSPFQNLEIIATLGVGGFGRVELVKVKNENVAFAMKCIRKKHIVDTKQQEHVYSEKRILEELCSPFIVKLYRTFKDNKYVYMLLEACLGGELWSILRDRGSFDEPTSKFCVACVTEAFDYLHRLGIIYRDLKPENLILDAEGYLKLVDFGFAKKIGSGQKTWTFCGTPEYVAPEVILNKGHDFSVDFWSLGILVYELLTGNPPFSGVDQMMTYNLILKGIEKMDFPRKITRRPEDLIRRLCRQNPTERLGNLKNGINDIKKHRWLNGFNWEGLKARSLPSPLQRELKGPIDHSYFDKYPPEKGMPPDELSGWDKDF
# [17] = molecular target: T6, cGMP-dependent protein kinase 2 (Homo sapiens); details: at 1 µM
# [18] = molecular target: T7, cAMP-dependent protein kinase catalytic subunit PRKX (Homo sapiens) (UniProt P51817); details: at 0.1 µM
# T7 sequence (whole entry): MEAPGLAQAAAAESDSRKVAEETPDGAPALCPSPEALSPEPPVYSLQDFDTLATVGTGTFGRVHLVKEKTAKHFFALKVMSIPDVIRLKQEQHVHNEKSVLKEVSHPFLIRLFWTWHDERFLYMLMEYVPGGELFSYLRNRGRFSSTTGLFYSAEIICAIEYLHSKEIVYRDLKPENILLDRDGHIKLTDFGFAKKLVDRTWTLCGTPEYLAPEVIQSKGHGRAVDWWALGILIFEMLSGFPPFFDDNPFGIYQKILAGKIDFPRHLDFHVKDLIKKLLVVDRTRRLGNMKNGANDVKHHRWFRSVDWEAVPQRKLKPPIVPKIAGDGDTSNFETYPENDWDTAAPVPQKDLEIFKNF
# [19] = molecular target: T7, cAMP-dependent protein kinase catalytic subunit PRKX (Homo sapiens); details: at 1 µM
# [20] = molecular target: Rho-associated protein kinase 1 (Homo sapiens) (UniProt Q13464); details: at 0.1 µM;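 note: values are mean percent inhibition of ROCK1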
# Chain of Rho-associated protein kinase 1 (Homo sapiens) (Q13464 2-1354 limits assumed): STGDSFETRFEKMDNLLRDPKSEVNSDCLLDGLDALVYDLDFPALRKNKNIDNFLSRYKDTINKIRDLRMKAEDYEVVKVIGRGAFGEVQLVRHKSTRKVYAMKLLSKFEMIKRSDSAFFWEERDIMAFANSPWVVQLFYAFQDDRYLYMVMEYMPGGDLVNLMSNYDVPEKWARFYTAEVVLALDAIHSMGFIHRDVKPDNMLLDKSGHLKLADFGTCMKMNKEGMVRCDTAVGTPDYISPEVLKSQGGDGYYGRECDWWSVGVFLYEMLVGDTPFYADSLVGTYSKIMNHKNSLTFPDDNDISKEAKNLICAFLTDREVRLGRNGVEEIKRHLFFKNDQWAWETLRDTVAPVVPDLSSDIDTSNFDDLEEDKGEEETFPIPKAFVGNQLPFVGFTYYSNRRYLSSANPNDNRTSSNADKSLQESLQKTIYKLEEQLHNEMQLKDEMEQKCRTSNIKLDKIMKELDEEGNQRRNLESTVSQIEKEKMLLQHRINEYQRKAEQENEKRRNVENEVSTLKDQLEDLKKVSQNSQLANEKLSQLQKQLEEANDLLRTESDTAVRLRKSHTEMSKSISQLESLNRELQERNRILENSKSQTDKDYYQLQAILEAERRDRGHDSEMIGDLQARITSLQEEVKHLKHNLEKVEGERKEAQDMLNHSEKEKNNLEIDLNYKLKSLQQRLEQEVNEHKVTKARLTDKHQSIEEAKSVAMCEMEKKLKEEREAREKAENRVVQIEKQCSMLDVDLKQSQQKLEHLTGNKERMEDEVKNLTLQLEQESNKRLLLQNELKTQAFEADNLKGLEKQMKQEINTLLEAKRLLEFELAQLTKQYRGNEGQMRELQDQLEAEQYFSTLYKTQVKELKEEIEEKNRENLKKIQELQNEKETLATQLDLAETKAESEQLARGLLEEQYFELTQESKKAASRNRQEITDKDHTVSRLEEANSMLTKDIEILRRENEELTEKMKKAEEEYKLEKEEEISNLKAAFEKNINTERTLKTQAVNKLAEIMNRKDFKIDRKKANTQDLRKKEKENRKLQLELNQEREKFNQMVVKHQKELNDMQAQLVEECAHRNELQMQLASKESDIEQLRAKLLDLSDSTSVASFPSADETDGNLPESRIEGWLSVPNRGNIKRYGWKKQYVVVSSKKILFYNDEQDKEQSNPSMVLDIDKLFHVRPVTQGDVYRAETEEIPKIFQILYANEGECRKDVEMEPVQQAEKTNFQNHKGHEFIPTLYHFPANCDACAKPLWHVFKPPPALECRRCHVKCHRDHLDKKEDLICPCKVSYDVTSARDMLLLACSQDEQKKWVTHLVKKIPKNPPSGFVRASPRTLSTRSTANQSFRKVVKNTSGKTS
smiles,measurement,setting,value
Fc1ccc(-c2ncn(C3CCNCC3)c2-c2ccnc(Oc3ccc(F)c(F)c3)n2)cc1,inhibition,[1],4.25%
same,inhibition,[2],1.82%
same,inhibition,[3],1.79%
same,inhibition,[4],2.61%
same,inhibition,[5],2.43%
same,inhibition,[6],0.97%
same,inhibition,[7],3.85%
same,inhibition,[8],2%
same,inhibition,[9],7.05%
same,inhibition,[10],1.25%
same,inhibition,[11],3.98%
same,inhibition,[12],1.09%
same,inhibition,[13],5.58%
same,inhibition,[14],2.42%
same,inhibition,[15],0.89%
same,inhibition,[16],0.9%
same,inhibition,[17],4.44%
same,inhibition,[18],1.98%
same,inhibition,[19],2.55%
same,inhibition,[20],1.38%

# — ChEMBL document CHEMBL1961873, “Compounds: GSK PKIS; Assays: Nanosyn kinase panel” (2012)
